Activity calls are given as the source filed them. Calls follow the shape of the dose curve; as a rule, active = well fitted curve in the direction sought with a large enough effect in the repeat runs; inconclusive = weak or mixed curves; inactive = flat fitted curve, though single readings scatter.
Assays:
[1] = qHTS assay to test for compound auto fluorescence at 535 nm (green) in HEK293 cells (AID 720680)
[2] = qHTS assay to test for compound auto fluorescence at 460 nm (blue) in HEK293 cell free culture (AID 720681)
Procedure, shortened: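 Compounds were added to cell-free DMEM with 10% FBS and fluorescence read directly. The blue channel used 405 nm excitation and 460 nm emission, with triamterene as the reference fluorophore.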

[3] = qHTS assay to test for compound auto fluorescence at 535 nm (green) in HEK293 cell free culture (AID 720682)
Procedure, shortened: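 Steps: dispense DMEM/10% FBS into empty wells; pin in compound or DMSO; measure fluorescence at 485/535 nm. Values are fluorescein equivalents.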

[4] = qHTS assay to test for compound auto fluorescence at 590 nm (red) in HEK293 cell free culture (AID 720683)
Procedure, shortened: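 Cell-free wells of DMEM with 10% FBS received compound, and intrinsic fluorescence was read at excitation/emission 540/590 nm. Values expressed as equivalence to Rose Bengal sodium.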

[5] = qHTS assay to test for compound auto fluorescence at 590 nm (red) in HepG2 cell free culture (AID 720684)
Procedure, shortened: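 Rose Bengal sodium served as the reference for red signal. Test compounds were dispensed into serum-containing MEM (10% FBS) without cells, and plates were read at 540/590 nm.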

[6] = qHTS assay to test for compound auto fluorescence at 460 nm (blue) in HepG2 cell free culture (AID 720685)
Procedure, shortened: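 Cell-free plates of MEM plus 10% FBS received 23 nL compound or DMSO vehicle; blue-channel (405/460 nm) intensity scored against triamterene as reference fluorophore.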

[7] = qHTS assay to test for compound auto fluorescence at 535 nm (green) in HepG2 cell free culture (AID 720686)
[8] = qHTS assay to test for compound auto fluorescence at 460 nm (blue) in HepG2 cells (AID 720687)
Procedure, shortened: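 HepG2 cells in MEM with 10% FBS, attached overnight at 37 C, were exposed to compound or DMSO for 1 hr at 37 C, 5% CO2. Blue fluorescence was read at 405/460 nm, with triamterene as reference fluorophore.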

Measured: Potency

O=c1[nH]c2ccccc2n1CCCN1CCC(n2c(=O)[nH]c3cc(Cl)ccc32)CC1
inactive: [1] | [2] | [3] | [4] | [5] | [6] | [7] | [8]

CCN(CC)C(=S)[S-].CCN(CC)C(=S)[S-].[Zn+2]
inactive: [1] | [2] | [3] | [4] | [5] | [6] | [7] | [8]

CC(C)[C@H](C(=O)O[C@H](C#N)c1cccc(Oc2ccccc2)c1)c1ccc(Cl)cc1
inactive: [1] | [2] | [3] | [4] | [5] | [6] | [7] | [8]

O=c1[nH]c2ccccc2n1C1CCN(CCCC(c2ccc(F)cc2)c2ccc(F)cc2)CC1
inactive: [1] | [2] | [3] | [4] | [5] | [6] | [7] | [8]

Cc1cc(SCc2sc(-c3ccc(C(F)(F)F)c(F)c3)nc2C)ccc1OCC(=O)O
inactive: [1] | [2] | [3] | [4] | [5] | [6] | [7] | [8]

CC(C)CC(C)Nc1ccc(Nc2ccccc2)cc1 (configuration not stated)
inactive: [1] | [2] | [3] | [4] | [5] | [6] | [7] | [8]

CCCN(CCC)c1c([N+](=O)[O-])cc(S(N)(=O)=O)cc1[N+](=O)[O-]
inactive: [1] | [2] | [3] | [4] | [5] | [6] | [7] | [8]

O=CC(Br)(Br)Br
inactive: [1] | [2] | [3] | [4] | [5] | [6] | [7] | [8]

CC(=O)[O-].[Tl+]
inactive: [1] | [2] | [3] | [4] | [5] | [6] | [7] | [8]

CCCCCCCCCCCCCCCCCCn1cc[n+](C)c1
inactive: [1] | [2] | [3] | [4] | [5] | [6] | [7] | [8]

CN(C)S(=O)(=O)N(SC(F)(Cl)Cl)c1ccccc1
inactive: [1] | [2] | [3] | [4] | [5] | [6] | [7] | [8]

CC(C)(C)c1cc([N+](=O)[O-])cc(C(C)(C)C)c1O
inactive: [1] | [2] | [3] | [4] | [5] | [6] | [7] | [8]

CC(C)C1CCC(Cc2ccc(Cl)cc2)C1(O)Cn1cncn1 (configuration not stated)
inactive: [1] | [2] | [3] | [4] | [5] | [6] | [7] | [8]

[Hg+2].[I-].[I-]
inactive: [1] | [2] | [3] | [4] | [5] | [6] | [7] | [8]

CNC(C)Cc1ccc2c(c1)OCO2 (configuration not stated)
inactive: [1] | [2] | [3] | [4] | [5] | [6] | [7] | [8]

CC1(C)C(/C=C(\Cl)C(F)(F)F)C1C(=O)OC(C#N)c1cccc(Oc2ccccc2)c1 (configuration not stated)
inactive: [1] | [2] | [3] | [4] | [5] | [6] | [7] | [8]

c1ccc2c(c1)[nH]c1cnccc12
inactive: [1] | [2] | [3] | [4] | [5] | [6] | [7]

CN(C)C(=S)S
inactive: [1] | [2] | [3] | [4] | [5] | [6] | [7] | [8]

CC(C)(C)OO
inactive: [1] | [2] | [3] | [4] | [5] | [6] | [7] | [8]

CCN
inactive: [1] | [2] | [3] | [4] | [5] | [6] | [7] | [8]

[Cl][Sb]([Cl])[Cl]
inactive: [1] | [2] | [3] | [4] | [5] | [6] | [7] | [8]

Oc1c(Cl)c(Cl)cc(Cl)c1Cl
inactive: [1] | [2] | [3] | [4] | [5] | [6] | [7] | [8]

CCOc1cc(C(C)(C)C)ccc1C1COC(c2c(F)cccc2F)=N1 (configuration not stated)
inactive: [1] | [2] | [3] | [4] | [5] | [6] | [7] | [8]

CC[C@H]1C[C@@H]2C[C@H]3c4[nH]c5ccc(OC)cc5c4CCN(C2)[C@@H]13
inactive: [1] | [2] | [3] | [4] | [5] | [6] | [7] | [8]

C=CCC1=C(C)C(OC(=O)C2C(C=C(C)C)C2(C)C)CC1=O (configuration not stated)
inactive: [1] | [2] | [3] | [4] | [5] | [6] | [7] | [8]

CS(=O)(=O)c1ccc(C(=O)C2C(=O)CCCC2=O)c([N+](=O)[O-])c1
inactive: [1] | [2] | [3] | [4] | [5] | [6] | [7] | [8]

From PubChem BioAssay (Tox21)
